# SW480 rereplic: A quantitative high throughput screen for small molecules that induce DNA re-replication in SW480 colon adenocarcinoma cells | SW480 DNA re-replication, Hoechst DNA content imaging, 48 h | Potency, µM (top dose mostly 46.1 µM), without a hit: at the highest dose re-replication activation, actives largely listed as activators | AID 624297, 2012 | hit rate 1.8% among 340,000; also: potency is read from the fitted curve at half-maximal effect; % of control where 0% means no effect; nearly all actives have a fitted effect of over 55% in size
#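 250 cells/well; 23 nL cpd via pin tool; 48 hr, 37 C, 5% CO2; Hoechst 40 min; imager read of total nuclear intensity, ex 405/em 500-530 nm.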
# MCF10A rereplic: A quantitative high throughput screen for small molecules that induce DNA re-replication in MCF 10a normal breast cells; MCF 10A DNA re-replication, Hoechst nuclear intensity, 48 h; Potency, µM (titrated, usually from 46.1 µM), for the others: top-dose activity, positive = re-replication, usual class: activators; hit rate 2.9% among 350,000; AID 624296, 2012; also: potency is read from the fitted curve at half-maximal effect; % of control where 0% means no effect; nearly all actives have a fitted effect of over 50% in size
# KB-3-1 tox: qHTS assay for MDR1-selective chemotherapeutics: Primary screen using the parental adenocarcinoma cell KB-3-1; KB-3-1 viability, CellTiter-Glo ATP luminescence, 72 h; Potency, µM (titrated, usually from 46.1 µM), most hits filed as cytotoxic; hit rate 1.4% among 400,000; AID 1347075, 2019; also: potency is read from the fitted curve at half-maximal effect; % is scaled to controls: 0 for no effect and ±100 for the full control effect; nearly all actives have a fitted effect of over 60% in size
#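 Multi-concentration cytotoxicity screen in KB-3-1 cells grown in DMEM lacking phenol red with 10% FBS. After 72 h at 37 °C with compound, ATP-dependent luminescence was recorded.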
# Giardia killer: Small Molecules that selectively kill Giardia lamblia: qHTS; Giardia lamblia trophozoite viability; activity change, % at 7.66 µM, hits read low; hit rate 0.15% among 340,000; in the data active = activity change below about -80%; inconclusive = between about -30% and that limit;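 also: parasites exposed to compound for two days anaerobically before the ATP read; % is scaled to controls: 0 for no effect and ±100 for the full control effect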
#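 Trophozoite viability was measured as ATP-dependent luminescence, read 15-30 min after reagent addition. Before that, parasites at 100 cells/well were exposed to compounds for 48 h, anaerobically, at 37 deg C.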
# S-ASM inh: Inhibitors of Secretory Acid Sphingomyelinase (S-ASM): qHTS | placental ASM, HMU-PC fluorogenic substrate, 60 min | Potency, µM (series often up to 57.5 µM), without a hit: at the highest dose activity change, negative = inhibition, most hits filed as inhibitors | hit rate 0.006% among 340,000 | AID 504937, 2011; also: potency is read from the fitted curve at half-maximal effect
# Target sequence (P17405 47-631 limits assumed): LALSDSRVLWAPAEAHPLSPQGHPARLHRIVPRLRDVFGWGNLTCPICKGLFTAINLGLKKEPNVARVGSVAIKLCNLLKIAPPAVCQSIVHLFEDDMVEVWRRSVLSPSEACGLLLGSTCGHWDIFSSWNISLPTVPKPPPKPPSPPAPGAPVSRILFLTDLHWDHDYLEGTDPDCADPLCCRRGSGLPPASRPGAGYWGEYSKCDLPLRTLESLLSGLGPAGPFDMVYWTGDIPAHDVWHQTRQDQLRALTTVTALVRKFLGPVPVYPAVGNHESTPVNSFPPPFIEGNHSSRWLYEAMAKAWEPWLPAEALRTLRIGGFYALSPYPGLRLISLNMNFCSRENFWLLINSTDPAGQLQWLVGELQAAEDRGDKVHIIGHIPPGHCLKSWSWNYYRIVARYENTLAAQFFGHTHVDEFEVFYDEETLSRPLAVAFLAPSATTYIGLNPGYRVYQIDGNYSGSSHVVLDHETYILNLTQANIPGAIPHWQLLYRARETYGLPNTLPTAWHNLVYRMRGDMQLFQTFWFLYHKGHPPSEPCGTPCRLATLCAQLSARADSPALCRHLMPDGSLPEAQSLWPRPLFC
#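 HMU-PC0 cleavage (9 uM final) by human placental ASM, 60 min at 37 °C following 10 min compound exposure at RT; stopped at pH 10, fluorescence Ex 386/Em 447 nm.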
# KB-V1 cytotox: qHTS assay for MDR1-selective chemotherapeutics: Primary screen using the drug-selected MDR subline cells KB-V1; KB-V1 MDR cells viability, CellTiter-Glo, 72 h; Potency, µM (titrated, usually from 46.1 µM), hits mostly cytotoxic; hit rate 3.4% among 400,000; also: potency is read from the fitted curve at half-maximal effect; % is scaled to controls: 0 for no effect and ±100 for the full control effect; nearly all actives have a fitted effect of over 60% in size
#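 In this primary screen, KB-V1 cells overexpressing P-gp are incubated with library compounds (lowest to highest concentration) for 72 h at 37 degrees C before a luminescent ATP viability read.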
# An asterisk follows results filed as active; i = inactive; ? = inconclusive; / = no result shown; [ ] = remark or other dose. Shown are actives, neighbours in structure and some others; about 6.9% of the full set was active somewhere. Unless noted, calls follow the shape of the dose curve; as a rule, active = well fitted curve in the direction sought with a large enough effect; inconclusive = small, poorly fitted or top-dose-only effect, or another doubt; inactive = no such curve, though single readings can be large; an effect the other way counts as inactive or inconclusive.
SMILES,SW480 rereplic,MCF10A rereplic,KB-3-1 tox,Giardia killer,S-ASM inh,KB-V1 cytotox
Cc1ccc(C)c(N2CCN(C(=O)C3CCN(S(=O)(=O)c4c(C)noc4C)CC3)CC2)c1,?,17.4%,8.2µM*,13.3,-4.7%,?
CN(C)C1(CNC(=O)COc2cccc(Cl)c2)CCCCC1,/,/,i,/,/,?
COC(=O)c1cccc(Cn2c(Cl)c(/C=N/Nc3ccccc3C)sc2=O)c1,10.3µM*,25.9µM*,i,13.6,-15.0%,?
O=C(CCC1CCCCC1)N1CCN(Cc2ccc3c(c2)OCO3)CC1,-0.6%,8.7%,?,1.2,2.1%,23.1µM*
CC(=O)N1CCN(CC(=O)Nc2ccccc2Sc2ccc(Cl)cc2)CC1,1.6%,8.9%,?,0.3,-2.2%,5.8µM*
COc1c(-c2ccccc2)oc2c(ccc3occc32)c1=O,7.0%,8.1%,i,14.0,-3.7%,i
O=C(NCc1cccnc1)C1CC(c2ccc(Cl)c(Cl)c2)=NO1 (configuration not stated),13.8%,9.2µM*,?,-26.9,1.9%,?
CCNc1nc(C#N)nc(N2CCOCC2)n1,/,/,i,6.8,/,i
O=C(O)CN1C(=O)/C(=C/C=C/c2ccccc2)SC1=S,-14.6%,6.9%,i,-4.6,-2.8%,i
COc1ccc(-c2nc3cccc(C)n3c2NCC2CCCO2)cc1O (configuration not stated),-9.8%,9.2%,i,-6.8,192.2%,11.6µM*
COc1ccc(/C=N/NC(=O)c2cc(-c3ccccc3OC)nc3ccccc23)cc1COC(C)=O,1.0%[9.22 µM],-3.9%,i,13.9,-9.4%,i
CCOc1ccc(-c2nnc3sc(COc4ccc(Cl)cc4)nn23)cc1,0.5%,14.1%,i,1.5,-1.6%,i
O=C(C1=C[C@H](c2ccccc2)C[C@H](OCc2ccc(CO)cc2)O1)N1CCN(Cc2ccccc2)CC1,-16.5%[9.22 µM],?,i,2.0,7.0%,i
Cc1ccc(NC(=O)CN2C(=O)CCn3nc(-c4cccn4C)cc32)cc1,/,/,i,/,/,i
COc1ccc(C(CC(=O)Nc2ccc(C)c(C)c2)N2Cc3ccccc3C2=O)cc1OC (configuration not stated),/,/,i,/,/,?
O=C(Cn1c(=O)n(Cc2ccc(C(=O)NCc3ccccc3Cl)cc2)c(=O)c2ccccc21)Nc1ccc(F)cc1,/,/,i,/,/,i
COc1ccc(N(CC(=O)N/N=C/c2ccc(-c3ccc([N+](=O)[O-])cc3)o2)S(=O)(=O)c2ccc(C)cc2)cc1,9.2µM*,?,i,12.6,20.5%,i
Cc1ccc(NC(=O)CN2C(=O)C3(SCC(=O)N3c3cccc(Cl)c3)c3ccccc32)cc1C (configuration not stated),/,/,i,/,/,10.3µM*
COc1cc(OC)c2c(-c3cccc(-c4ccc(OC)c(OC)c4)c3)cc(=O)oc2c1,2.06µM*,1.3µM*,i,20.6,-17.6%,i
CCCCSc1cnn(-c2ccccc2)c(=O)c1SCCCC,?,?,18.4µM*,19.5,-4.3%,18.4µM*
COc1ccc(/C=N/NC(=O)c2cc(-c3ccccc3OC(C)C)nc3ccccc23)cc1CN1CCOCC1,27.5%,8.2µM*,i,-3.4,-2.9%,?
CC(C)N(C(=O)c1cc2c(Cl)nc3ccccc3c2s1)C1CCCCC1,/,/,i,/,/,i
CN1CCN(CCCNC(=O)c2ccc(/C=C3\Sc4ccccc4N(Cc4ccc(F)cc4)C3=O)cc2)CC1,?,18.4µM*,i,-0.4,9.4%,i
COc1ccc2[nH]c3c(C)c4ccncc4c(C)c3c2c1,-7.0%,-45.2%,18.4µM*,-25.7,8.3%,8.2µM*
O=C(CNc1ccc2ccccc2c1)N/N=C/c1ccc([N+](=O)[O-])o1,?,1.8%,?,-90.9*,-8.4%,i
SMILES,SW480 rereplic,MCF10A rereplic,KB-3-1 tox,Giardia killer,S-ASM inh,KB-V1 cytotox
Cc1ccc(N(CC(=O)NC2CCCCC2C)S(=O)(=O)c2c(C)nn(C)c2C)cc1 (configuration not stated),-3.5%,-1.3%,i,-5.5,-0.9%,i
O=C(NCc1ccco1)C1CCCCC1,-9.5%,9.1%,i,1.2,-0.2%,i
COc1cccc(-n2c(-c3cccc(F)c3)nc3c(cnn3-c3ccc(C)cc3)c2=O)c1,/,/,i,/,/,?
O=C1c2ccccc2C(=O)N1CC(=O)N1c2ccccc2Sc2ccc(C(F)(F)F)cc21,0.0%,13.9%,i,12.4,-1.3%,18.4µM*
COc1ccc(CC(=O)Nc2nccs2)cc1OC,-0.2%,?,i,10.2,3.4%,i
COc1ccc(-c2ccc(C3C4C=CCCC4(C)C(=O)N3Cc3ccccc3)c(F)c2)cc1 (configuration not stated),/,/,/,28.7,/,/
Cn1cc(SCC(=O)O)c2ccccc21,-17.0%,11.2%,i,-10.2,-2.5%,i
Cc1c(C(=O)N2CCc3ccccc3C2)oc2ccc(S(=O)(=O)N3CC(C)CC(C)C3)cc12 (configuration not stated),?,25.5%,23.1µM*,0.3,-1.3%,?
COc1ccc(C(=O)Nc2nnc(C3=COCCO3)o2)cc1,18.3%,3.1%,i,-10.8,-3.0%,i
COc1ccc2oc(=O)c(-c3nnc(NCc4ccco4)s3)cc2c1,8.91µM*,7.31µM*,?,-24.9,454.7%,?
COc1ccc(NC(=O)[C@H](C)NS(=O)(=O)c2ccc(NC(C)=O)cc2)cc1Cl,/,/,i,/,/,i
CC(C)(C)c1ccc(C(=O)Nc2ccccc2C(=O)OCc2cc(=O)n3ccsc3n2)cc1,/,/,i,/,/,?
COc1cc(CN(C2CCCCC2C)S(=O)(=O)c2ccc(S(=O)(=O)NC3CC3)cc2)cc(OC)c1OC (configuration not stated),1.8%,9.7%,?,-10.7,-7.0%,i
C=CCn1c(NC(=O)c2ccc(Br)o2)c(S(=O)(=O)c2ccccc2)c2nc3ccccc3nc21,17.0%,11.6µM*,i,-7.2,262.0%,?
COc1cccc(/C(O)=C/c2nc3ccc(C(=O)NCCc4ccc(Cl)cc4)cc3[nH]c2=O)c1,11.6µM*,8.2µM*,20.6µM*,-9.2,21.9%,?
CCSc1nnc(NC(=O)c2cc(C)nc3ccccc23)s1,-6.6%,1.7%,i,-13.2,-2.0%,i
COCCn1c(SCc2nc(N)nc(Nc3ccccc3C)n2)nc2ccccc2c1=O,1.9%,23.1%,i,-6.8,-3.2%,8.2µM*
CN(C)c1ccc(C(=O)N2CCCC(CCC(=O)N3CCN(c4ccccn4)CC3)C2)cc1 (configuration not stated),-0.5%,8.0%,/,-18.3,1.3%,/
CC[n+]1ccc(C[n+]2ccccc2)c2ccccc21,-3.0%,0.6%,i,-25.4,-16.4%,i
O=C(c1cccn(Cc2ccc(Cl)c(Cl)c2)c1=O)N1CCOCC1,-2.9%,3.4%,?,-2.2,2.5%,?
O=C1CCCc2cc(S(=O)(=O)NCC3CCC(C(=O)NCc4ccc(F)cc4)CC3)ccc2N1 (configuration not stated),/,/,i,/,/,i
C/C(=N\NC(=O)C(N)=O)c1ccc(OC(F)F)cc1,-5.0%,2.8%,i,1.6,-0.4%,i
O=C1CC(O)(c2ccccc2)C(c2ccccc2)=C1c1ccccc1 (configuration not stated),-2.4%[9.22 µM],17.4%,?,7.0,-6.9%,17.8µM*
